Assay outcomes (PubChem)
A selection: hits, their analogues and other compounds. The true share with any hit is near 1.2%.
RAD52 anneal inh: RAD52 (human) annealing inhibition; inhibition, % at 18.7 µM; 360,000 compounds, 0.46% hits; recombinant RAD52 DNA annealing, FRET fluorescence; AID 651710;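 active = every replicate showing at least 50% inhibition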
Target sequence (P43351 whole entry, looked up): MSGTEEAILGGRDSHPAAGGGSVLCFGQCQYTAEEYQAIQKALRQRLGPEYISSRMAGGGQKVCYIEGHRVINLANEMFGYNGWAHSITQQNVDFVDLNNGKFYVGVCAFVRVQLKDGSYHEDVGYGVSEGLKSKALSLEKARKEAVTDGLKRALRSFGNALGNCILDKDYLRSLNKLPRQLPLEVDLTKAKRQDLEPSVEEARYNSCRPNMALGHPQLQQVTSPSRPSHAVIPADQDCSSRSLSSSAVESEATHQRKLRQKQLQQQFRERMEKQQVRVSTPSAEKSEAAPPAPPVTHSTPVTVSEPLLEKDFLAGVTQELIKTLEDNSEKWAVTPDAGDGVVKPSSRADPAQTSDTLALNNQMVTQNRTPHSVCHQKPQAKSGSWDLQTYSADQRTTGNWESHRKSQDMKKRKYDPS
RAD54 branch: inhibitors of human RAD54 branch migration; Q92698; RAD54 Holliday junction branch migration, FAM/BHQ fluorescence; 360,000 compounds, 0.14% hits; inhibition, % at 10.4 µM;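 active = mean normalized replicate activity at least 40 and at least half of replicates scoring 40 or more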;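 note: inhibitors cause a drop in the FAM fluorescence signal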
MLL AF4-AF9 inh: MLL-AF4/AF9 protein interaction inhibition | P42568 | AlphaScreen, biotin-AF4 peptide binding to FLAG-AF9 | inhibition, % at 10 µM | 350,000 compounds, 0.47% hits | AID 651704;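 active = every replicate reaching a set inhibition limit, whatever the replicate mean, cut at about 25% in these data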
N-glyco inh: N-linked glycosylation inhibition. 360,000 compounds, 0.23% hits. D54 ERlucT glycosylation luciferase reporter, 24 h; percent of 100 nM tunicamycin response. reporter increase, % at 12.5 µM;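 active = mean luciferase reporter signal, scaled so untreated is 0 and the glycosylation-blocking control 100, at or above a set limit in every replicate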;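 note: luciferase carries N-glycosylation sites so blocking glycosylation raises the light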
CASP6 VEID inh: blocks human caspase-6 cleavage activity; purified caspase-6, Z-VEID-R110 cleavage fluorescence; inhibition, % at 12.5 µM; 350,000 compounds, 0.53% hits; AID 686996;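 active = mean inhibition across replicates at least about 35%, with every replicate also reaching that limit, limit read from the data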
Alpha interfer: counter-screen: AlphaScreen signal interference | shares compounds with MLL AF4-AF9 inh | signal luminescence | AC50, µM (series often up to 12 µM) | 530 compounds, 45% hits | AID 720494; cut-off not given, nearly all actives have AC50 up to about 14 µM
Hits are given with their value; n = inactive; u = inconclusive; x = not tested or not shown.

SMILES	RAD52 anneal inh	RAD54 branch	MLL AF4-AF9 inh	N-glyco inh	CASP6 VEID inh	Alpha interfer
CCOc1ccc2nc(NCCNC(=O)Nc3ccccc3)c(C#N)cc2c1	x	n	x	n	x	x
Cc1noc(C)c1S(=O)(=O)N(C)C[C@H]1OCCCC[C@H](C)Oc2ccc(NS(=O)(=O)c3ccc(F)cc3)cc2C(=O)N([C@H](C)CO)C[C@@H]1C	x	n	x	x	x	x
COc1ccc(NC(=O)Nc2ccc3c(c2)C(=O)N([C@@H](C)CO)C[C@H](C)[C@@H](CN(C)Cc2ccccc2)OCCCC[C@H](C)O3)cc1	n	n	n	x	n	x
COc1ccc(/C=C/C(=O)c2cc3c(cc2N)OCO3)cc1	n	x	38	n	n	n
COc1ccc(NS(=O)(=O)c2ccc(C)c(C(=O)N3CCN(Cc4cc(OC)ccc4OC)CC3)c2)cc1	n	n	35	n	n	n
O=C(O)C1Sc2[nH]c(=O)sc2C2c3cc(Cl)ccc3OC(=O)C12 (centres undefined)	x	n	x	n	x	x
C#CCOCCOCCOCCNc1nc(N2CCN(C(=O)[C@H](CCCCN)n3cc(CCCC)nn3)CC2)nc(N2CCN(C(=O)[C@H](CCCCN)n3cc(CCCC)nn3)CC2)n1	n	n	26	n	n	n
O=C(Nc1ccccc1Cl)N1[C@@H]2CNC[C@H]1C2c1ccc(-c2ccccc2)cc1 (some centres undefined)	n	x	n	x	n	x
Cc1ccc2c(c1)C(=O)N1[C@H]3c4cc(C)ccc4OC[C@@H]3[C@H](c3ccccc3)[C@]1(C)C(=O)N2	n	n	n	n	n	x
COc1cccc(CNc2ccc3[nH]c(=O)[nH]c3c2)c1OCc1ccccc1F	n	n	41	n	n	n
C#CCOCCOCCOCCNc1nc(N2CCN(C(=O)[C@H](CCCCN)n3cc([C@@H](N)CC(N)=O)nn3)CC2)nc(N2CCN(C(=O)[C@H](CCCCN)n3cc([C@@H](N)CC(N)=O)nn3)CC2)n1	61	n	37	n	n	n
COc1cccc(-c2ccc3c(c2)[C@H]2[C@H](CCN2C(=O)C2CCCCC2)[C@@H](CO)N3)c1	n	x	40	x	n	n
Cc1cccc(Nc2nc(-c3ccc(F)c(C)c3)cs2)n1	n	n	n	n	n	x
O=C(C[C@@H]1CC[C@H]2[C@@H](COC[C@@H](O)CN2Cc2nccs2)O1)NCc1ccc(Oc2ccccc2)cc1	x	n	x	x	x	x
COc1cc(/C=C(/C(=O)O)c2ccc(-c3ccccc3)cc2)cc(OC)c1OC	n	n	n	n	n	x
COc1ccc(-c2oc3ccccc3c(=O)c2OC(C)=O)cc1	n	n	55	n	n	7.3µM
Cc1cc2c(OCC(O)CNC3CCCCC3)cccc2[nH]1 (centres undefined)	n	x	29	n	n	n
CCN(CC)CCSc1nc2ccccc2c(=S)n1-c1ccccc1	n	x	34	x	n	n
COc1ccc2c3c([nH]c2c1)[C@H](CO)N(C(=O)Nc1ccc(F)cc1)CC31CCN(S(=O)(=O)c2cccs2)CC1	n	x	n	x	n	x
COc1ccccc1N1CCN(/N=C/c2cccc(Cl)c2)CC1	n	n	27	n	n	n
O=S(=O)(c1ccc(F)cc1)N1[C@@H]2CNC[C@H]1C2c1ccc(-c2cccc(F)c2)cc1 (some centres undefined)	n	x	n	x	n	x
CCCCSCc1[nH]c(=O)[nH]c1C(=O)CCCCC(=O)OCC	x	n	x	n	x	x
COc1cc(/C=N/N=C(N)N)ccc1OCc1ccc(Cl)cc1	n	n	27	n	n	n
c1ccc(N=Nc2ccc3cccccc2-3)cc1	n	n	77	26	n	1µM
CCOc1ccc(NCc2cccn2-c2nnc(N3CCC(C(=O)NCCCN4C(C)CCCC4C)CC3)s2)cc1 (centres undefined)	64	n	51	n	n	11µM
O=C(C1CCC1)N1CC2(C1)[C@H](c1ccccc1)[C@H](CO)N2Cc1cncnc1	n	x	n	x	n	x
COc1cccc(NC(=O)N[C@@H]2C=C[C@H](CC(=O)N3CCCCC3)O[C@H]2CO)c1	n	n	n	x	n	x
COc1cc2c(cc1OC)C(c1cccs1)N(C(=O)c1ccncc1)CC2 (centres undefined)	n	x	n	u	n	x
C[C@@H]1CN([C@H](C)CO)C(=O)c2cc(-c3ccccc3F)cnc2O[C@@H]1CN(C)C(=O)C1CCC1	n	n	n	x	n	x
CCC(=O)Nc1ccc2c(c1)C(=O)N(C)[C@H]1CC[C@H](CC(=O)Nc3cccc(OC)c3)O[C@@H]1CO2	n	n	n	x	n	x
